Data on ten molecules can be found in the supplement of paper PMC4022240.

± gives the standard deviation.

Holding throughout (assay): peptide microarray binding signal (635 nm), min-max normalized on array (fraction of array maximum); higher = stronger binding
Holding throughout (details): peptide region: H3 5-17

Assay [1] addresses T1, HaloTag-ATRX ADD domain (163-292).
T1 chain: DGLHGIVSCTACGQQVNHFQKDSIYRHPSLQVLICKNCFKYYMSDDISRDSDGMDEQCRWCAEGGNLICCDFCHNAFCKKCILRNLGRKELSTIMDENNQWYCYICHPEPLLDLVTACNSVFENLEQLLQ
In a few lines:
(§1)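 Two probe formats were used for 1 h at 4°C: biotin-labelled HaloTag reader fusions (10 nM to 1 μM) with streptavidin-Alexa Fluor 647, and rabbit histone antibodies (1:10,000 to 1:2,000) with anti-rabbit Alexa 647. Both were applied to nitrocellulose arrays of histone 13-mer peptide–cellulose conjugates printed in triplicate with a Cy3 tracer and blocked overnight at 4°C. Signal was read at 635 nm and misprints at 532 nm on an Axon GenePix 4000B. Binding signal is expressed as the triplicate-spot mean intensity, min-max scaled for each library.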

The target in assay [2] is HaloTag-ING2 PHD (mouse Ing2 200-280). In a few lines:
as §1

Assay [3] concerns the target anti-H3K4me3 antibody ab8580. In a few lines:
as §1

The target in assay [4] is anti-H3K9me3 antibody ab8898. In a few lines:
as §1

[5] abbreviates: peptide modifications: H3K9me1 H3K14me2, binder concentration: 1:2,000 dilution.
The mark [6] stands for this setting: peptide modifications: H3K9me1 H3K14me2, binder concentration: 1:10,000 dilution.
The mark [7] stands for this setting: peptide modifications: H3K9ac, binder concentration: 1:2,000 dilution.
Where [8] appears, read: peptide modifications: H3K9ac, binder concentration: 1:10,000 dilution.
Where [9] appears, read: peptide modifications: H3K9me1 H3T11ph, binder concentration: 1:2,000 dilution.
Where [10] appears, read: peptide modifications: H3K9me1 H3T11ph, binder concentration: 1:10,000 dilution.
The mark [11] stands for this setting: peptide modifications: H3K9me2 H3S10ph, binder concentration: 1:2,000 dilution.
The mark [12] stands for this setting: peptide modifications: H3K9me2 H3S10ph, binder concentration: 1:10,000 dilution.
Where [13] appears, read: peptide modifications: H3K9me2 H3T11ph, binder concentration: 1:2,000 dilution.
Setting [14] is: peptide modifications: H3K9me2 H3T11ph, binder concentration: 1:10,000 dilution.
Setting [15] is: peptide modifications: H3K9ac H3T11ph, binder concentration: 1:2,000 dilution.
[16] abbreviates: peptide modifications: H3K9ac H3T11ph, binder concentration: 1:10,000 dilution.
[17] abbreviates: peptide modifications: H3K9me2 H3K14me3, binder concentration: 1:2,000 dilution.
The mark [18] stands for this setting: peptide modifications: H3K9me2 H3K14me3, binder concentration: 1:10,000 dilution.
The mark [19] stands for this setting: peptide modifications: H3K9me2 H3K14me2, binder concentration: 1:2,000 dilution.
Where [20] appears, read: peptide modifications: H3K9me2 H3K14me2, binder concentration: 1:10,000 dilution.
Where [21] appears, read: peptide modifications: H3K9me3 H3K14ac, binder concentration: 1:2,000 dilution.
Where [22] appears, read: peptide modifications: H3K9me3 H3K14ac, binder concentration: 1:10,000 dilution.
Setting [23] is: peptide modifications: H3K9me2 H3K14me1, binder concentration: 1:2,000 dilution.
[24] abbreviates: peptide modifications: H3K9me2 H3K14me1, binder concentration: 1:10,000 dilution.

As for QTARKSTGGKAPR [H3 5-17 Q T A R Kme S T G G Kme2 A P R], the “peptide microarray binding signal” value was 0.004514 ± 3.4e-05 in assay [1] (peptide modifications: H3K9me1 H3K14me2, binder concentration: 50 nM); 0.00667 ± 0.00028 in assay [1] (peptide modifications: H3K9me1 H3K14me2, binder concentration: 500 nM); 0.00555 ± 0.0003 in assay [2] (peptide modifications: H3K9me1 H3K14me2, binder concentration: 10 nM); 0.00595 ± 0.00024 in assay [2] (peptide modifications: H3K9me1 H3K14me2, binder concentration: 100 nM); 0.00206 ± 0.00041 in assay [3] (setting [5]); 0.00211 ± 0.00015 in assay [3] (setting [6]). The results for the “peptide microarray binding signal” value in assay [4] (setting [5]) and in assay [4] (setting [6]) were 0.00979 ± 0.0019 and 0.00352 ± 0.00022, respectively.
Turning to QTARKSTGGKAPR [H3 5-17 Q T A R Kac S T G G K A P R], the “peptide microarray binding signal” value in assay [1] (peptide modifications: H3K9ac, binder concentration: 50 nM) came to 0.00263 ± 0.00033; in assay [1] (peptide modifications: H3K9ac, binder concentration: 500 nM), 0.00271 ± 0.00021; in assay [2] (peptide modifications: H3K9ac, binder concentration: 10 nM), 0.00352 ± 5e-05; in assay [2] (peptide modifications: H3K9ac, binder concentration: 100 nM) it was 0.002055 ± 2e-05; in assay [3] (setting [7]), 0.00123 ± 0.0001; in assay [3] (setting [8]), 0.00245 ± 0.00036. In addition, the “peptide microarray binding signal” value amounted to 0.0011 ± 6.7e-05 in assay [4] (setting [7]) and 0.00167 ± 7.4e-05 in assay [4] (setting [8]).
For the molecule QTARKSTGGKAPR [H3 5-17 Q T A R Kme S Tph G G K A P R], the “peptide microarray binding signal” value was found to be 0.00179 ± 4.4e-05 in assay [1] (peptide modifications: H3K9me1 H3T11ph, binder concentration: 50 nM); 0.003 ± 0.00011 in assay [1] (peptide modifications: H3K9me1 H3T11ph, binder concentration: 500 nM); 0.002208 ± 2.2e-05 in assay [2] (peptide modifications: H3K9me1 H3T11ph, binder concentration: 10 nM); 0.00524 ± 0.00071 in assay [2] (peptide modifications: H3K9me1 H3T11ph, binder concentration: 100 nM); 0.000396 ± 4.2e-05 in assay [3] (setting [9]); 0.000285 ± 3.1e-06 in assay [3] (setting [10]). For the same molecule, the results for the “peptide microarray binding signal” value in assay [4] (setting [9]) and in assay [4] (setting [10]) were 0.00856 ± 0.0022 and 0.00208 ± 5.1e-05, respectively.
With QTARKSTGGKAPR [H3 5-17 Q T A R Kme2 Sph T G G K A P R], the “peptide microarray binding signal” value turned out to be 0.00806 ± 0.00056 in assay [1] (peptide modifications: H3K9me2 H3S10ph, binder concentration: 50 nM); 0.0147 ± 0.00082 in assay [1] (peptide modifications: H3K9me2 H3S10ph, binder concentration: 500 nM); 0.03 ± 0.0049 in assay [2] (peptide modifications: H3K9me2 H3S10ph, binder concentration: 10 nM); 0.0527 ± 0.017 in assay [2] (peptide modifications: H3K9me2 H3S10ph, binder concentration: 100 nM); 0.0068 ± 0.00063 in assay [3] (setting [11]); 0.00639 ± 0.00076 in assay [3] (setting [12]). In addition, the “peptide microarray binding signal” value in assay [4] (setting [11]) amounted to 0.193 ± 0.067; in assay [4] (setting [12]) it was 0.0868 ± 0.021.
Regarding QTARKSTGGKAPR [H3 5-17 Q T A R Kme2 S Tph G G K A P R], the “peptide microarray binding signal” value in assay [1] (peptide modifications: H3K9me2 H3T11ph, binder concentration: 50 nM) was determined as 0.00201 ± 3.7e-05; in assay [1] (peptide modifications: H3K9me2 H3T11ph, binder concentration: 500 nM), 0.00319 ± 6.5e-05; in assay [2] (peptide modifications: H3K9me2 H3T11ph, binder concentration: 10 nM) it was 0.0031 ± 7.8e-05; in assay [2] (peptide modifications: H3K9me2 H3T11ph, binder concentration: 100 nM), 0.0022 ± 3.7e-05; in assay [3] (setting [13]), 0.000396 ± 7e-06; in assay [3] (setting [14]), 0.000799 ± 8.3e-06. The “peptide microarray binding signal” value in assay [4] (setting [13]) came to 0.0382 ± 0.01; in assay [4] (setting [14]) it was 0.0291 ± 0.0025.
In the case of QTARKSTGGKAPR [H3 5-17 Q T A R Kac S Tph G G K A P R], the “peptide microarray binding signal” value in assay [1] (peptide modifications: H3K9ac H3T11ph, binder concentration: 50 nM) was 0.00266 ± 6.1e-05; in assay [1] (peptide modifications: H3K9ac H3T11ph, binder concentration: 500 nM), 0.0107 ± 0.00079; in assay [2] (peptide modifications: H3K9ac H3T11ph, binder concentration: 10 nM), 0.00531 ± 0.00025; in assay [2] (peptide modifications: H3K9ac H3T11ph, binder concentration: 100 nM), 0.0213 ± 0.0014; in assay [3] (setting [15]), 0.000755 ± 2.5e-05; in assay [3] (setting [16]), 0.000171 ± 1.9e-06. Further, the “peptide microarray binding signal” value worked out at 0.00547 ± 0.00037 in assay [4] (setting [15]) and 0.00271 ± 0.00015 in assay [4] (setting [16]).
Regarding QTARKSTGGKAPR [H3 5-17 Q T A R Kme2 S T G G Kme3 A P R], the “peptide microarray binding signal” value amounted to 0.00301 ± 0.00046 in assay [1] (peptide modifications: H3K9me2 H3K14me3, binder concentration: 50 nM); 0.002 ± 0.00021 in assay [1] (peptide modifications: H3K9me2 H3K14me3, binder concentration: 500 nM); 0.00143 ± 1.7e-05 in assay [2] (peptide modifications: H3K9me2 H3K14me3, binder concentration: 10 nM); 0.00106 ± 3e-05 in assay [2] (peptide modifications: H3K9me2 H3K14me3, binder concentration: 100 nM); 0.00126 ± 0.00029 in assay [3] (setting [17]); 0.00405 ± 0.0015 in assay [3] (setting [18]). Moreover, the “peptide microarray binding signal” value in assay [4] (setting [17]) was found to be 0.00464 ± 0.0015; in assay [4] (setting [18]), 0.00646 ± 0.0028.
For the molecule QTARKSTGGKAPR [H3 5-17 Q T A R Kme2 S T G G Kme2 A P R], the “peptide microarray binding signal” value in assay [1] (peptide modifications: H3K9me2 H3K14me2, binder concentration: 50 nM) amounted to 0.00555 ± 0.0003; in assay [1] (peptide modifications: H3K9me2 H3K14me2, binder concentration: 500 nM), 0.011 ± 0.00059; in assay [2] (peptide modifications: H3K9me2 H3K14me2, binder concentration: 10 nM), 0.00937 ± 0.00041; in assay [2] (peptide modifications: H3K9me2 H3K14me2, binder concentration: 100 nM), 0.00999 ± 0.0011; in assay [3] (setting [19]), 0.00672 ± 0.00077; in assay [3] (setting [20]), 0.00496 ± 0.00056. Moreover, the “peptide microarray binding signal” value amounted to 0.175 ± 0.021 in assay [4] (setting [19]) and 0.0735 ± 0.0023 in assay [4] (setting [20]).
Consider QTARKSTGGKAPR [H3 5-17 Q T A R Kme3 S T G G Kac A P R], for which the “peptide microarray binding signal” value was 0.005862 ± 5.4e-05 in assay [1] (peptide modifications: H3K9me3 H3K14ac, binder concentration: 50 nM); 0.0246 ± 0.0026 in assay [1] (peptide modifications: H3K9me3 H3K14ac, binder concentration: 500 nM); 0.0279 ± 0.0021 in assay [2] (peptide modifications: H3K9me3 H3K14ac, binder concentration: 10 nM); 0.0183 ± 0.013 in assay [2] (peptide modifications: H3K9me3 H3K14ac, binder concentration: 100 nM); 0.0646 ± 0.051 in assay [3] (setting [21]); 0.089 ± 0.042 in assay [3] (setting [22]). For the same molecule, the “peptide microarray binding signal” value in assay [4] (setting [21]) turned out to be 0.781 ± 0.051; in assay [4] (setting [22]), 0.939 ± 0.11.
Regarding QTARKSTGGKAPR [H3 5-17 Q T A R Kme2 S T G G Kme A P R], the “peptide microarray binding signal” value in assay [1] (peptide modifications: H3K9me2 H3K14me1, binder concentration: 50 nM) amounted to 0.00589 ± 7.1e-05; in assay [1] (peptide modifications: H3K9me2 H3K14me1, binder concentration: 500 nM), 0.015 ± 0.0013; in assay [2] (peptide modifications: H3K9me2 H3K14me1, binder concentration: 10 nM) it was 0.00812 ± 0.00048; in assay [2] (peptide modifications: H3K9me2 H3K14me1, binder concentration: 100 nM) it was 0.0359 ± 0.0037; in assay [3] (setting [23]) it was 0.00455 ± 0.00086; in assay [3] (setting [24]), 0.00365 ± 0.00015. Besides, the “peptide microarray binding signal” value in assay [4] (setting [23]) was 0.217 ± 0.078; in assay [4] (setting [24]), 0.0891 ± 0.021.
